In PubChem BioAssay (Tox21):
Records with an inconclusive call do not appear. The source made the active and inactive calls. Unless noted, calls follow the shape of the dose curve; as a rule, active = well fitted curve in the direction sought with a large enough effect in the repeat runs; inconclusive = weak or mixed curves; inactive = no such curve, though single readings can be large; an effect the other way counts as inactive or inconclusive.

Assays:
[1] = qHTS assay to identify small molecule antagonists of the sonic hedgehog signaling (Shh) pathway (AID 1259369; calls by dose curve; also: nearly all actives have a fitted effect of over 45% in size; also: potency is read from the fitted curve at half-maximal effect)
Outline: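 For antagonist detection, the reporter line received test compounds together with conditioned medium, incubated 24hr at 37 C, 5% CO2, then luminescence was recorded following 30min room-temperature luciferase reagent incubation.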

[2] = qHTS assay to identify small molecule agonists of the androgen receptor (AR) signaling pathway in the presence of an antagonist - cell viability counter screen (AID 1259379);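 also: MDA-kb2 human breast cancer cells carrying an MMTV luciferase reporter; series mostly up to about 92 µM; nearly all actives have a fitted effect of over 25% in size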
Outline: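 Seed MDA-kb2 at 3,000 cells/well; incubate 5 hr, 37C, 0% CO2. Add nilutamide to 3.0uM final, then pin compounds at 15 concentrations. Incubate 16 hr. Add CellTiter-Fluor at 15 hr, read fluorescence after 1 hr.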

[3] = biological target: Androgen receptor (Homo sapiens) (UniProt P10275); experiment: qHTS assay to identify small molecule agonists of the androgen receptor (AR) signaling pathway in the presence of an antagonist (AID 1259381; calls by dose curve; also: nearly all actives have a fitted effect of over 15% in size)
Outline: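 Test compounds at 15 concentrations were incubated for 16hr with MDA-kb2 reporter cells in presence of 3.0uM nilutamide (final). Signal: ONE-Glo luciferase luminescence.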

[4] = qHTS assay to identify small molecule antagonists of the estrogen receptor beta (ER-beta) signaling pathway - cell viability counter screen (AID 1259382); also: series mostly up to about 92 µM; nearly all actives have a fitted effect of over 55% in size
Outline: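 In this multiplexed counter screen, cells were seeded at 2,000 per well in medium with 2% charcoal-stripped FBS and incubated 6 hr before compound and 1nM final E2 were added. Sixteen hours later, ATP-based luminescence reported viability.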

[5] = qHTS assay to identify small molecule agonists or antagonists of the thyroid stimulating hormone receptor (TSHR) signaling pathway - wild type cell line counter screen (AID 1259384; calls by dose curve)
Outline: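 Wild-type HEK293 cells were plated 18 h at 37 C/5% CO2, pin-dosed with compound plus Ro20-1724 medium, held 30 min at room temperature, then given cAMP-d2 and anti-cAMP-cryptate; fluorescence was read after 1 h. Fifteen concentrations, triplicate.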

[6] = biological target: Thyrotropin receptor (Homo sapiens) (UniProt P16473); experiment: qHTS assay to identify small molecule antagonists of the thyroid stimulating hormone receptor (TSHR) signaling pathway (AID 1259385; calls by dose curve; also: nearly all actives have a fitted effect of over 20% in size)
Outline: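 TSHR-HEK293 cells were plated and held 18 h at 37C/5% CO2, then given compound plus Ro20-1724 and stimulated with TSH at 1.5 ng/mL final. After 30 min at room temperature, cAMP was detected with cAMP-d2/anti-cAMP-cryptate (1 h) by fluorescence.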

[7] = qHTS assay to identify small molecule agonists of the estrogen receptor alpha (ER-alpha) signaling pathway in the presence of an antagonist - cell viability counter screen (AID 1259386);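 also: series mostly up to about 92 µM; cells exposed to compounds for 22 h at 37 °C before the viability read; nearly all actives have a fitted effect of over 30% in size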
Outline: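 Viability counter screen using VM7Luc4E2 (full-length ER-alpha, four ERE-luciferase). The cells were treated with compounds alongside ICI-182,780 10.0nM for 22hr, and live-cell protease fluorescence was quantified with CellTiter-Fluor.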

[8] = biological target: Progesterone receptor (Homo sapiens) (UniProt P06401); experiment: qHTS assay to identify small molecule agonists of the progesterone receptor (PR) signaling pathway (AID 1346784; calls by dose curve; also: nearly all actives have a fitted effect of over 30% in size; also: potency is read from the fitted curve at half-maximal effect)
Outline: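 PR-UAS-bla HEK 293T cells carrying a UAS-driven beta-lactamase reporter were seeded in medium with 2% charcoal-stripped FBS, preincubated 6 hr at 37C, then exposed to compounds in DMSO for 16 hr; agonism was read by LiveBLAzer B/G FRET fluorescence.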

[9] = biological target: Progesterone receptor (Homo sapiens) (UniProt P06401); experiment: qHTS assay to identify small molecule antagonists of the progesterone receptor (PR) signaling pathway (AID 1346795; active = well fitted inhibition curve with a large enough effect in the signal ratio in the repeat runs, not every such curve was filed as active; the % refers to the signal ratio)
Outline: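 PR-UAS-bla HEK293T cells carrying a UAS-driven beta-lactamase reporter were plated in medium with 2% charcoal-stripped FBS and rested 6 hr at 37C. Compounds were added with 1 nM R5020 (final) for 16 hr, then FRET substrate loaded 2 hr at room temperature.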

[10] = qHTS assay to identify small molecule antagonists of the TGF-beta/Smad signaling pathway - cell viability counter screen (AID 1346824); also: nearly all actives have a fitted effect of over 50% in size
Outline: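 SBE-bla HEK 293T cells were plated overnight at 37 C, then given compounds in DMSO plus TGF-beta1 (added as 0.25 ng/mL solution) for 5 hr. After the bla read, CellTiter-Glo was added to the same wells and luminescence read after 30 min at room temperature.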

[11] = qHTS assay to identify small molecule agonists of the TGF-beta/Smad signaling pathway - cell viability counter screen (AID 1346829); also: top concentration of the series differs between compounds; nearly all actives have a fitted effect of over 45% in size
Outline: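 After overnight seating at 37 C and 5% CO2, reporter cells got compounds for 5 hr and FRET substrate for 2 hr; cell viability then came from CellTiter-Glo luminescence.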

[12] = qHTS assay to identify small molecule agonists of the TGF-beta/Smad signaling pathway (AID 1346859; active = well fitted activation curve with a large enough effect in the signal ratio in the repeat runs, not every such curve was filed as active; the % refers to the signal ratio; also: series mostly up to about 77 µM)
Outline: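 HEK 293T cells stably carrying a beta-lactamase reporter driven by the Smad binding element were seeded overnight, exposed to DMSO-dissolved compounds for 5 hr at 37 C, 5% CO2, then loaded with FRET substrate for 2 hr at room temperature.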

[13] = biological target: Thyrotropin-releasing hormone receptor (Homo sapiens) (UniProt P34981); experiment: qHTS assay to identify small molecule antagonists of the thyrotropin-releasing hormone receptor (TRHR) signaling pathway (AID 1346877; active = well fitted inhibition curve with a large enough effect in the repeat runs, not every such curve was filed as active; also: series mostly up to about 51 µM)
Outline: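 Following an 18 h incubation at 37 °C and a 2 h calcium dye load, TRHR-HEK293 cells were exposed to compound (5 min, room temperature) and challenged with TRH, 1 nM final.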

[14] = biological target: Thyrotropin-releasing hormone receptor (Homo sapiens) (UniProt P34981); experiment: qHTS assay to identify small molecule agonists of the thyrotropin-releasing hormone receptor (TRHR) signaling pathway (AID 1346891; calls by dose curve; also: series mostly up to about 58 µM)
Outline: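 TRHR-expressing HEK293 cells were plated 18 h at 37 °C/5% CO2, loaded with calcium dye 2 h at 37 °C, then given compound in DMSO; fluorescence was read kinetically for 3 min at 1 s intervals.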

[15] = qHTS assay to identify small molecule agonists of the estrogen receptor beta (ER-beta) signaling pathway - cell viability counter screen (AID 1259380); also: nearly all actives have a fitted effect of over 30% in size
Outline: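 CellTiter-Glo read, 30 min RT, same wells as bla assay; cells ER-beta-UAS-bla HEK293T; 16 hr compound, 37C; medium 2% charcoal-stripped FBS.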

[16] = biological target: Estrogen receptor (Homo sapiens) (UniProt P03372); experiment: qHTS assay to identify small molecule agonists of the estrogen receptor alpha (ER-alpha) signaling pathway in the presence of an antagonist (AID 1259383; calls by dose curve; also: top concentration of the series differs between compounds; nearly all actives have a fitted effect of over 15% in size)
Outline: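 Stably transfected VM7Luc4E2 reporter cells, kept 5 days in charcoal-stripped serum, received ICI-182,780 at 10.0nM final before compound addition. Following 22hr incubation at 37C and 5% CO2, luciferase signal was read by luminescence.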

[17] = qHTS assay to identify small molecule agonists of the progesterone receptor (PR) signaling pathway - cell viability counter screen (AID 1346799; calls by dose curve; also: nearly all actives have a fitted effect of over 45% in size)
Outline: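 PR-UAS-bla HEK293T cells, 3,000 per well in medium with 2% charcoal-stripped FBS, were preincubated 6 hr at 37C, then exposed to compounds for 16 hr; viability was read as CellTiter-Glo luminescence after 30 min at room temperature.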

[18] = qHTS assay to identify small molecule antagonists of the progesterone receptor (PR) signaling pathway - cell viability counter screen (AID 1346798); also: series mostly up to about 92 µM; nearly all actives have a fitted effect of over 50% in size
Outline: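 PR-UAS-bla HEK293T cells in medium with 2% charcoal-stripped FBS were treated with compounds plus R5020 for 16 hr at 37C. Cell viability was then read by CellTiter-Glo luminescence after 30 min at room temperature in the same wells.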

[19] = biological target: Estrogen receptor beta (Homo sapiens) (UniProt Q92731); experiment: qHTS assay to identify small molecule agonists of the estrogen receptor beta (ER-beta) signaling pathway (AID 1259377; active = well fitted activation curve with a large enough effect in the signal ratio in the repeat runs, not every such curve was filed as active; the % refers to the signal ratio)
Outline: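 ER-beta-UAS-bla HEK293T (GripTite) cells carrying a UAS-driven beta-lactamase reporter, in medium with 2% charcoal-stripped FBS, were exposed to compounds for 16 hr at 37C; LiveBLAzer B/G FRET substrate was then added and fluorescence read after 2 hours at room temperature.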

[20] = biological target: Estrogen receptor beta (Homo sapiens) (UniProt Q92731); experiment: qHTS assay to identify small molecule antagonists of the estrogen receptor beta (ER-beta) signaling pathway (AID 1259378; active = well fitted inhibition curve with a large enough effect in the signal ratio in the repeat runs, not every such curve was filed as active; the % refers to the signal ratio)
Outline: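 ER-beta-UAS-bla HEK293T (GripTite) cells in 2% charcoal-stripped FBS medium were preincubated 6 hr at 37C, dosed with compound, then stimulated with 1 nM E2 (final) for 16 hr; beta-lactamase reporter read by B/G FRET fluorescence after 2 hr substrate loading.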
% is scaled to controls: 0 for no effect and ±100 for the full control effect.

Progesterone receptor (Homo sapiens), sequence (P06401 whole entry, looked up): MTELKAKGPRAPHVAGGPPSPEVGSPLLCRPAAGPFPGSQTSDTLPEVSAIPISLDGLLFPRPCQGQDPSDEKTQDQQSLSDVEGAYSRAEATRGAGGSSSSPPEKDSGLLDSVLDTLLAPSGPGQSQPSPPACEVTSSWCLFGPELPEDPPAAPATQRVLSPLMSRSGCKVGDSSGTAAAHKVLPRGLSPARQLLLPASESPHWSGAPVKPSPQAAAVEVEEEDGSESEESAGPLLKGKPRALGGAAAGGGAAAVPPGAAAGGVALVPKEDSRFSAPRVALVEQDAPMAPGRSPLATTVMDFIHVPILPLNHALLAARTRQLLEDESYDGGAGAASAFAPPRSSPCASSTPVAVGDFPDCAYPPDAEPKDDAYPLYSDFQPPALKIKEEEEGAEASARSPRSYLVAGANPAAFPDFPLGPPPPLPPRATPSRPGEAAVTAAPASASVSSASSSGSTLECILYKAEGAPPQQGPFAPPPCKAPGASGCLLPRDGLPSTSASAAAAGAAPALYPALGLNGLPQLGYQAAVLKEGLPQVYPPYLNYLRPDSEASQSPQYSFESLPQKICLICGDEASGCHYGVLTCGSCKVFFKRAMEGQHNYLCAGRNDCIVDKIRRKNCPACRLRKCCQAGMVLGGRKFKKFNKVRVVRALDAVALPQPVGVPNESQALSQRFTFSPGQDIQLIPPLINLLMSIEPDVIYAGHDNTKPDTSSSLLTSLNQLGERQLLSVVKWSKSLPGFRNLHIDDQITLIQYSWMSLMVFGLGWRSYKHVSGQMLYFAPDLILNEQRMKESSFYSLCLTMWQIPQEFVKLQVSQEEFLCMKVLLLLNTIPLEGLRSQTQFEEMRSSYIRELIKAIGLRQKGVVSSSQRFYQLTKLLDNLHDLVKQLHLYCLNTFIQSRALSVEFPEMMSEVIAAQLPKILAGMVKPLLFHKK
Thyrotropin receptor (Homo sapiens), sequence (P16473 whole entry, looked up): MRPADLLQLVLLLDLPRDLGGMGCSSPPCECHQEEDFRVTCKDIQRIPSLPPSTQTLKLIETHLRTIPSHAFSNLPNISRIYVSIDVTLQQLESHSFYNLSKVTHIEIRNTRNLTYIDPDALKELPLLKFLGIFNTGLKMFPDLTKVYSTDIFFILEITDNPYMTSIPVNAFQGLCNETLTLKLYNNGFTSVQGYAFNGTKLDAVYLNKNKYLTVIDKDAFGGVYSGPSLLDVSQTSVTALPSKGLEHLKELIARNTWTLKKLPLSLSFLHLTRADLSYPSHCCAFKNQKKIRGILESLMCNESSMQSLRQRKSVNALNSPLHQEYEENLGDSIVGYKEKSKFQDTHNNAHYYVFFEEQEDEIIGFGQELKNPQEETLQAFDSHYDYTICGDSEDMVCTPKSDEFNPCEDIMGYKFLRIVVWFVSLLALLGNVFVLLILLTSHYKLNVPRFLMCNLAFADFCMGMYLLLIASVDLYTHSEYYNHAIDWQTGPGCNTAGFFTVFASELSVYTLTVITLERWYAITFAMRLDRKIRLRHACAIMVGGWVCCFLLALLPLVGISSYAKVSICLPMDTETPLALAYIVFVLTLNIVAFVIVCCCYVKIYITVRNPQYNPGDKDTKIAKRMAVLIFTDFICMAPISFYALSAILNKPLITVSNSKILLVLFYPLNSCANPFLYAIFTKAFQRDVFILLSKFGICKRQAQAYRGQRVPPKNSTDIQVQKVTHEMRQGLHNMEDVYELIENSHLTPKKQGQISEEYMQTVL
Estrogen receptor beta (Homo sapiens), sequence (Q92731 whole entry, looked up): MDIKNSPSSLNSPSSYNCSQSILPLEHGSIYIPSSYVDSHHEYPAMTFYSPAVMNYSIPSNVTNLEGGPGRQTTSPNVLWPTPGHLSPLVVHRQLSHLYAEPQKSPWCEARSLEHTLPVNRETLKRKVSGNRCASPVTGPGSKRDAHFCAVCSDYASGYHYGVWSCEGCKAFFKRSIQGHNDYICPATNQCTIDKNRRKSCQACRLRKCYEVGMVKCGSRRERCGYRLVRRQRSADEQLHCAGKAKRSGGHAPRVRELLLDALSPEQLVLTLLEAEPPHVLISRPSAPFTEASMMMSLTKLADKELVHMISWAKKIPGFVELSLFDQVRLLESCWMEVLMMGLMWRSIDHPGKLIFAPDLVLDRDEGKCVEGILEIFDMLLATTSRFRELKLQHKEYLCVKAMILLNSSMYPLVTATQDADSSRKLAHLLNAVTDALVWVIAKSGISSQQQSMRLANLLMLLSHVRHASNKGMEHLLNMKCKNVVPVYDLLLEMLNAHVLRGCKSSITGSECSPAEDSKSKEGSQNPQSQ
Thyrotropin-releasing hormone receptor (Homo sapiens), sequence (P34981 whole entry, looked up): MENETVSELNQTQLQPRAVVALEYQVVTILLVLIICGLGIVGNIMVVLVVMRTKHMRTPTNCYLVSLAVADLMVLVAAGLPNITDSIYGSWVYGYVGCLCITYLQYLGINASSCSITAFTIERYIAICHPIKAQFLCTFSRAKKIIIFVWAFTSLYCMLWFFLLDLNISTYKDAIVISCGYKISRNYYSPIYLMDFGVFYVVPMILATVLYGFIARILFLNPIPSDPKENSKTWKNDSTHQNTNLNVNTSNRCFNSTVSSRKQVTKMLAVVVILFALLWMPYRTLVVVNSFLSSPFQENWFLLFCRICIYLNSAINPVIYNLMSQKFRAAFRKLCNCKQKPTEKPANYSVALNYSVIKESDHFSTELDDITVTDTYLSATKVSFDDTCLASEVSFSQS
Estrogen receptor (Homo sapiens), sequence (P03372 whole entry, looked up): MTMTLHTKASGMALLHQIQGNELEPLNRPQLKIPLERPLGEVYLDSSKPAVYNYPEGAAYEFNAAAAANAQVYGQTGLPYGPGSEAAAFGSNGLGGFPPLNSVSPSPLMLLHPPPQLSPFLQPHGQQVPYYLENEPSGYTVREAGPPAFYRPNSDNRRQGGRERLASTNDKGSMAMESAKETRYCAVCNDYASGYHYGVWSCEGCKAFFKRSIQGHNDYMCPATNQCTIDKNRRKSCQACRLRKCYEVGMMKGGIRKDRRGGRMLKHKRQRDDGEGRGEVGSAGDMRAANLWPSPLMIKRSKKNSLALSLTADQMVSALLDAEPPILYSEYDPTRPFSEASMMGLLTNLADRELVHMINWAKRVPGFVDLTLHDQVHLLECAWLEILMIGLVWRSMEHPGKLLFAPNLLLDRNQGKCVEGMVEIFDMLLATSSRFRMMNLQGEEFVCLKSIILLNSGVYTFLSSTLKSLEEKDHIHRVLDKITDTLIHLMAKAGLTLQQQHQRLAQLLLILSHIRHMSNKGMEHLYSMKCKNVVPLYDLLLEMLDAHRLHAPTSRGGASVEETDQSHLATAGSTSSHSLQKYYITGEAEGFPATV
Androgen receptor (Homo sapiens), sequence (P10275 whole entry, looked up): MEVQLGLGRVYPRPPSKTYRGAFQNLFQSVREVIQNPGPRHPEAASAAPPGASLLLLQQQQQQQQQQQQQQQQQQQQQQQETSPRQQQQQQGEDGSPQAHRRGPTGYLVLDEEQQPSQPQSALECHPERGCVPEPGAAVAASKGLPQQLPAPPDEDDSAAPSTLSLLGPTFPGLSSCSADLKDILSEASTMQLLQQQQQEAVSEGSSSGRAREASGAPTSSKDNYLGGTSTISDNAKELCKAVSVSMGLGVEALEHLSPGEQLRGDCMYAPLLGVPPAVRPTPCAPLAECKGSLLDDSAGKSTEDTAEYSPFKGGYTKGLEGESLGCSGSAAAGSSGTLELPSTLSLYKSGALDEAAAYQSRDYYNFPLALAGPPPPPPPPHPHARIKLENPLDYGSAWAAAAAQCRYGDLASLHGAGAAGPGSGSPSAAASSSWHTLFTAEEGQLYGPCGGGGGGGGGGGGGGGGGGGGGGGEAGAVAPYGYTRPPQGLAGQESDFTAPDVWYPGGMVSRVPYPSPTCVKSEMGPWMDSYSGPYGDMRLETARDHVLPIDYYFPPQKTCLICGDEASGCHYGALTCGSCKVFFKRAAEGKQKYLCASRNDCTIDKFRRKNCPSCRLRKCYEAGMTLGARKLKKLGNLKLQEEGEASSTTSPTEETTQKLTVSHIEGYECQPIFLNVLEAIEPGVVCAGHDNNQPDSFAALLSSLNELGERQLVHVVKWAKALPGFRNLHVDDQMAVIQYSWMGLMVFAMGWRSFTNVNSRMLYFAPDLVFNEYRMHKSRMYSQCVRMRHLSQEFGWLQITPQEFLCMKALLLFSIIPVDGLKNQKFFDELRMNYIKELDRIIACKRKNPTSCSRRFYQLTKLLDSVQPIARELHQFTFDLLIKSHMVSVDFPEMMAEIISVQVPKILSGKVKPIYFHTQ

CCOC(=O)c1c(C)n(C)c2ccc(O)cc12
inactive: Potency [1] | Potency [2] | Potency [3] | Potency [4] | outcome [5] | Potency [6] | Potency [7] | Potency [8] | Potency [9] | Potency [10] | outcome [11] | outcome [12] | outcome [13] | outcome [14]

CCCC(=O)O[C@]1(C(=O)CO)CC[C@H]2[C@@H]3CCC4=CC(=O)CC[C@]4(C)[C@H]3[C@@H](O)C[C@@]21C
active: Potency [8] 0.841 µM
inactive: Potency [1] | Potency [2] | Potency [15] | Potency [4] | outcome [5] | Potency [6] | Potency [7] | Potency [9] | Potency [10] | outcome [12] | outcome [13] | outcome [14]

Cc1cc(O)cc2c1O[C@](C)(CCC[C@H](C)CCC[C@H](C)CCCC(C)C)CC2
inactive: Potency [1] | Potency [2] | Potency [15] | Potency [4] | Potency [16] | outcome [5] | Potency [6] | Potency [7] | Potency [8] | Potency [9] | Potency [10] | outcome [11] | outcome [12] | outcome [13] | outcome [14]

NC(=O)c1ccc([N+](=O)[O-])cc1
inactive: Potency [1] | Potency [2] | Potency [15] | Potency [4] | outcome [5] | Potency [6] | Potency [7] | Potency [8] | Potency [17] | Potency [10] | outcome [11] | outcome [12]

N[C@H]1CN(c2c(F)cc3c(=O)c(C(=O)O)cn(C4C[C@H]4F)c3c2Cl)CC12CC2 (some centres undefined)
inactive: Potency [1] | Potency [2] | Potency [15] | Potency [4] | Potency [16] | outcome [5] | Potency [6] | Potency [7] | Potency [8] | Potency [9] | Potency [18] | Potency [17] | Potency [10] | outcome [11] | outcome [12] | outcome [13] | outcome [14]

Cc1nc2c([nH]1)c(=O)n(C)c(=O)n2Cc1ccco1
inactive: outcome [19] | outcome [20] | Potency [2] | Potency [15] | Potency [4] | Potency [16] | Potency [7] | Potency [8] | Potency [9] | Potency [18] | Potency [17] | Potency [10] | outcome [11] | outcome [12] | outcome [13] | outcome [14]

Cn1c(N)c(N=O)c(=O)n(C)c1=O
inactive: Potency [1] | Potency [2] | Potency [4] | Potency [7] | Potency [8] | Potency [18] | Potency [17] | Potency [10] | outcome [11] | outcome [12] | outcome [13] | outcome [14]

O=C(CCCN1CCC(O)(c2cccc(C(F)(F)F)c2)CC1)c1ccc(F)cc1
inactive: Potency [1] | Potency [2] | outcome [5] | Potency [7] | Potency [8] | Potency [18] | Potency [10] | outcome [12] | outcome [13] | outcome [14]

CCCCCOC(=O)CCCCC
inactive: Potency [1] | Potency [2] | Potency [4] | Potency [16] | Potency [7] | Potency [8] | Potency [9] | Potency [18] | Potency [10] | outcome [11] | outcome [12] | outcome [13] | outcome [14]

COc1cc(C(=O)N2CCCCCCC2)cc(OC)c1OC
inactive: outcome [19] | outcome [20] | Potency [2] | Potency [15] | Potency [4] | Potency [16] | outcome [5] | Potency [6] | Potency [7] | Potency [8] | Potency [9] | Potency [18] | Potency [17] | Potency [10] | outcome [12] | outcome [13] | outcome [14]

OC(CCN1CCCCC1)(c1ccccc1)C1CC2C=CC1C2 (centres undefined)
inactive: Potency [4] | Potency [16] | Potency [7] | Potency [8] | Potency [9] | Potency [18] | Potency [10] | outcome [11] | outcome [12] | outcome [13] | outcome [14]
active: Potency [1] 16.8 µM

CCc1nccnc1CC
inactive: Potency [1] | activity change, negative = cytotoxicity [2] 1.15% [at 19 µM] | activity change, negative = cytotoxicity [4] 15.2% [at 19 µM] | activation [16] -0.0927% [at 19 µM] | cAMP activity change [5] -3.22% [at 18.9 µM] | activity change, negative = inhibition [6] 0.0688% [at 19 µM] | activity change, negative = cytotoxicity [7] 1.02% [at 19 µM] | activation [8] 0.626% [at 19 µM] | Potency [9] | Potency [18] | activity change, negative = cytotoxicity [17] -10.8% [at 19 µM] | viability change, negative = cytotoxic [10] 4.47% [at 15.8 µM] | activity change, negative = cytotoxicity [11] 3.37% [at 15.8 µM] | activation [12] 1.18% [at 15.8 µM] | activity, negative = inhibition [13] 3.49% [at 10.5 µM] | activation [14] 0.11% [at 11.8 µM]

CCCN1CCCC[C@H]1C(=O)Nc1c(C)cccc1C
inactive: Potency [1] | Potency [2] | Potency [4] | outcome [5] | Potency [6] | Potency [7] | Potency [8] | Potency [18] | Potency [17] | Potency [10] | outcome [11] | outcome [12] | outcome [13] | outcome [14]

OCCOc1ccc(OCCO)cc1
inactive: Potency [1] | Potency [2] | Potency [4] | Potency [16] | outcome [5] | Potency [6] | Potency [7] | Potency [8] | Potency [9] | Potency [18] | Potency [17] | Potency [10] | outcome [12]
